Each structure is given as a SMILES string. The source made the active and inactive calls.

A short description of test [1]: binders of probe aFSTL3 on microarray, primary screen, stem cell growth factor project, biochemical, small-molecule microarray, fluorescence 635/667 (AID 1064).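 Also: measures binding of the biotinylated anti-FSTL3 antibody to printed compounds.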 Conditions: higher = more signal.
The nature of test [2]: binders from COS7 lysate, DM2A8 probe, primary screen, torsin A project, cell lysate, small-molecule microarray, fluorescence 635/667 (AID 1065). Conditions: higher = more signal, COS7 lysate expressing mutant human TOR1A.
A short description of test [3]: binders of probe aFGF2 on microarray, primary screen, stem cell growth factor project, biochemical, small-molecule microarray, fluorescence 635/667 (AID 1067).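 Also: measures binding of biotinylated aFGF2 protein to printed compounds on slides; z-score merges feature fluorescence and signal-to-noise across triplicate slides.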 Conditions: higher = more signal.
A short description of test [4]: binders of probe aFGF10 on microarray, primary screen, stem cell growth factor project, biochemical, small-molecule microarray, fluorescence 635/667 (AID 1071).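 Also: score merges 667 nm spot intensity and signal to noise from triplicate slides.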 Conditions: higher = more signal.
In test [5] the target is Neurogenic locus notch homolog protein 2 (Homo sapiens) (UniProt Q04721). The experiment in a line: Notch2 binders on small-molecule microarrays, primary screen, biochemical, small-molecule microarray, 635 nm fluorescence, stem cell growth factors (AID 1073). Conditions: Notch2 binding, higher = more signal.
Neurogenic locus notch homolog protein 2 (Homo sapiens), sequence (Q04721 whole entry, looked up, canonical isoform): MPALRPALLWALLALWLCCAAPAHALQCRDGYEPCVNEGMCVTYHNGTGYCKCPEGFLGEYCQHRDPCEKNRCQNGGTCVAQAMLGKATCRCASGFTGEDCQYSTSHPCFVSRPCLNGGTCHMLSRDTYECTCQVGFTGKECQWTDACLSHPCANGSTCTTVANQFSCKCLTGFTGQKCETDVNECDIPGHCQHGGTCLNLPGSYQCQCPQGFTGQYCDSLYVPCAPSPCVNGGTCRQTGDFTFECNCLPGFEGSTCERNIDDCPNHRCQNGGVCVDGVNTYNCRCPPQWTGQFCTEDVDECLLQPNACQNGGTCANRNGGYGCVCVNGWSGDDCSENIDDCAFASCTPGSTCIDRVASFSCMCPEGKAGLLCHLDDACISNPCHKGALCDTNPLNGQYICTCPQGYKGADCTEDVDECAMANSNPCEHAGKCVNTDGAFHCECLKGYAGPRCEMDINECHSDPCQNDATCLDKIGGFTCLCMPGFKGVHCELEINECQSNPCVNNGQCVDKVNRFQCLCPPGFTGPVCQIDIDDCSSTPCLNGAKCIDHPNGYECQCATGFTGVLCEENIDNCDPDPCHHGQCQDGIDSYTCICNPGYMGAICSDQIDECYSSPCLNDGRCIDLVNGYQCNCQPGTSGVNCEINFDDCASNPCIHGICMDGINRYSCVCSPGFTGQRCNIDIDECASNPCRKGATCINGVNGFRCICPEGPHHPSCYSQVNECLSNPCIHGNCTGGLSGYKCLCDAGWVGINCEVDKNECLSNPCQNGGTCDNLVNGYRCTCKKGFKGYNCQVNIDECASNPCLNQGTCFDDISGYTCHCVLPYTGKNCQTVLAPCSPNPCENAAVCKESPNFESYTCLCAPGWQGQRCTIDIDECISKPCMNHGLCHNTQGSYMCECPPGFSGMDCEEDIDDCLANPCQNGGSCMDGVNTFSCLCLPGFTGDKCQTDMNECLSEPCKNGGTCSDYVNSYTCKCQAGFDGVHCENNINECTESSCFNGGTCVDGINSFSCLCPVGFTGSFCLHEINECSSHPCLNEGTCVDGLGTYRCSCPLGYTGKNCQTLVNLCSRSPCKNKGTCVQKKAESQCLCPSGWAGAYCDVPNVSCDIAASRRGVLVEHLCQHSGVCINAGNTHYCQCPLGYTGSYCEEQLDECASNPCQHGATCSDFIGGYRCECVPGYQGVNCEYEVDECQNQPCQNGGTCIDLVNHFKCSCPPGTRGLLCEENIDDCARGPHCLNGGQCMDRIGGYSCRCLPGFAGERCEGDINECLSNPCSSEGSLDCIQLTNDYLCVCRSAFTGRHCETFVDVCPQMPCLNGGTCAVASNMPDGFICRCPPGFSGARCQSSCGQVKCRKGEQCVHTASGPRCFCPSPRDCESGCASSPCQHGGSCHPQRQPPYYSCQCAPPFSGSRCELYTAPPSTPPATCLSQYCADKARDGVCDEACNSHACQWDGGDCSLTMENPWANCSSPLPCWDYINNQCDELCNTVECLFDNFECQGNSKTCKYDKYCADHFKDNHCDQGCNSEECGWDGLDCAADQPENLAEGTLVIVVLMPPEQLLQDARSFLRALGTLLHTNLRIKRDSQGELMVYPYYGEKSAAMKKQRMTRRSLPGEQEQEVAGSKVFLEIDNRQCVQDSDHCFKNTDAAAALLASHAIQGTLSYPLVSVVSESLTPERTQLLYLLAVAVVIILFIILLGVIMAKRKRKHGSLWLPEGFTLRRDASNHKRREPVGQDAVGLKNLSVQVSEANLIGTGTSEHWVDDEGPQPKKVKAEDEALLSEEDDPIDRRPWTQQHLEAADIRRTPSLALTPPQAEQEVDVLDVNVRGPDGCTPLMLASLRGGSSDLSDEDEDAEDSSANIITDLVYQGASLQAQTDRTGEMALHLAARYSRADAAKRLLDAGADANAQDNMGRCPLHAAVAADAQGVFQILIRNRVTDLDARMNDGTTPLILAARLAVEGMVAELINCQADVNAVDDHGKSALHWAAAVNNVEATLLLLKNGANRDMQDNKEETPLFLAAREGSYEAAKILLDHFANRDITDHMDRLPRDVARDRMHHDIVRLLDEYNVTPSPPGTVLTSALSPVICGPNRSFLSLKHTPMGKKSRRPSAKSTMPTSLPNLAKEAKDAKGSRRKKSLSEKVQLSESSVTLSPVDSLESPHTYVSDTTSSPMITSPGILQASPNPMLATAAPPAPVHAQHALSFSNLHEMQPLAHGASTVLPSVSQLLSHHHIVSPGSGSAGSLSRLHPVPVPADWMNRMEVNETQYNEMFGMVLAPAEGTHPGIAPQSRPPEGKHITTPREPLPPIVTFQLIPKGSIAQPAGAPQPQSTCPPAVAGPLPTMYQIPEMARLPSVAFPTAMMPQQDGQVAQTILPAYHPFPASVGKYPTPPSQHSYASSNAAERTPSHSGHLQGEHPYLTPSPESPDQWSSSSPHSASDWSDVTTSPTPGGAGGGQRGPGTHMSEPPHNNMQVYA
Test [6] has as its target Pro-neuregulin-1, membrane-bound isoform (Homo sapiens) (UniProt Q02297). The experiment in a line: NRG1 binders on small-molecule microarrays, primary screen, psychiatric disease protein project, biochemical, small-molecule microarray, fluorescence 635/667 (AID 1075).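 Also: score combines 667 nm spot fluorescence with signal to noise.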 Conditions: NRG1 binding, 635 nm fluorescence, higher = more signal.
The subject of test [7] is Neuregulin-1 EGF-like domain. The experiment in a line: binders of neuregulin-1 EGF-like domain, primary screen, biochemical, small-molecule microarray, 635 nm fluorescence (AID 1081).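 Also: binding of the protein to compounds printed on small-molecule microarray slides.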 Conditions: small-molecule microarray binding, higher = more signal.
The nature of test [8]: FRG1 promoter luciferase signal modulators, primary screen, FRG1 inhibition for FSHD, cell-based, C2C12 myotubes, firefly/Renilla luciferase, luminescence (AID 1084). Conditions: higher = more signal, called active from +8 up or from −8 down.
The nature of test [9]: binders of probe aFST on microarray, primary screen, stem cell growth factor project, biochemical, small-molecule microarray, fluorescence 635/667 (AID 1086).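 Also: score merges 667 nm fluorescence with signal-to-noise of each printed compound spot.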 Conditions: higher = more signal.
Test [10] in a line: binders of probe aHhip on microarray, primary screen, stem cell growth factor project, biochemical, small-molecule microarray, fluorescence 635/667 (AID 1087).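 Also: score merges spot fluorescence at 667nm with spot signal to noise ratio.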 Conditions: higher = more signal.

Pro-neuregulin-1, membrane-bound isoform (Homo sapiens), sequence (Q02297 whole entry, looked up, the tested form may be a part, canonical isoform): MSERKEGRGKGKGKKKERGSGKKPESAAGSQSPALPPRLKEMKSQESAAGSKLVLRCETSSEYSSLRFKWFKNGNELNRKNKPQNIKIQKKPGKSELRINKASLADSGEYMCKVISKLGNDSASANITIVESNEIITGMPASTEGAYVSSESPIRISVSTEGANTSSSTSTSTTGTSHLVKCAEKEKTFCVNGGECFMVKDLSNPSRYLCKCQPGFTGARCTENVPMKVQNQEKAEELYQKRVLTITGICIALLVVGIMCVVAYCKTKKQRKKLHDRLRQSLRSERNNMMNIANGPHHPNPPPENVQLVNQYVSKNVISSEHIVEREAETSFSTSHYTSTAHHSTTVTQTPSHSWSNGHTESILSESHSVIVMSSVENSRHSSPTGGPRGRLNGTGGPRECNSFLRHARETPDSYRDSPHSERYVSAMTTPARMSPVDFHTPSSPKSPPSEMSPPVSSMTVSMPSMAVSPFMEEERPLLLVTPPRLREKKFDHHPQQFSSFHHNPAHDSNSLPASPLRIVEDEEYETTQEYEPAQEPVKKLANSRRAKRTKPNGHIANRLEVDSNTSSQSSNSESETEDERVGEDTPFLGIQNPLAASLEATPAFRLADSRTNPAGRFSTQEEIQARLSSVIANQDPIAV

With `O=C(N1CCOCC1)[C@@]1(Cc2ccccc2)COC(c2ccc(OCCCO)cc2)=N1`, the composite z-score in test [1] was found to be 1.06; in test [2], 0.615; in [3], 0.0094; in test [4], 0.64; in [5] it was 0.763; in [6], 1.49. Also, the composite z-score is 1.06 in test [7], 0.48 in test [9] and 0.264 in [10]. The z-score in [8] is -1.28 (inactive).

`COc1ccc([Si](C)(C)[C@H]2[C@H](CC(=O)N3Cc4ccccc4C[C@H]3CO)O[C@@]3(C(=O)N(c4ccccc4)c4ccccc43)[C@@H]2C)cc1`: the composite z-score was 0.0545 in test [1]; 1.37 in test [2]; 0.0568 in test [3]; 0.748 in test [4]; 0.584 in [5]; 1.16 in test [6]. Moreover, the composite z-score in test [7] stood at 1.16; in [9], 0.381; in test [10] it was 0.21. The z-score in test [8] was -2.31 (inactive).

As to `C=CCN1C(=O)[C@@]2(O[C@@H](CCn3cc([C@H](O)c4ccccc4)nn3)[C@H]([Si](C)(C)c3ccc(OC)cc3)[C@H]2C)c2cc(N3C(=O)c4cccc5cccc3c45)ccc21`, the composite z-score in test [1] is 0.241; in [2] it was -0.477; in [3], -0.151; in test [4], -0.215; in test [5], -0.902; in [6], 0.548. The composite z-score was 0.482 in test [7], -0.365 in test [9] and -0.271 in test [10]. In addition, the z-score in [8] is -1.04 (inactive).

In the case of `Cc1ccc(C(C)CC(O)C2C=CC3C(=O)N(C)C(=O)C3N2Nc2ccccc2)o1` (stereo not given), the composite z-score in test [1] was -0.138; in [2], 0.0897; in test [3], 0.0876; in test [4], 0.75; in [5], 1.44; in [6] it was 0.812. The composite z-score in [7] was 1.09; in test [9], 1.44; in [10], -0.0994. Also, the z-score in test [8] is 0.651 (inactive).

For the molecule `C=CCNC(=O)[C@H]1[C@@H]2C(=O)O[C@@H](c3ccccc3)[C@@H](c3ccccc3)N2[C@@H](c2ccccc2OCCO)[C@]12C(=O)N(C(=O)OCCOC)c1ccc(C#Cc3ccc(OC)cc3)cc12`, the composite z-score in test [1] is 0.0122; in [2], 0.633; in test [3], 0.0074; in test [4] it was 0.668; in test [5] it was 0.615; in test [6], 1.33. For the same molecule, the values for the composite z-score in test [7], in test [9] and in test [10] were 1.21, 0.101 and -0.0645, respectively. The z-score in [8] is 1.34 (inactive).

With `C=C(CCCC)/C(=C/C[C@H](OC(=O)c1ccncc1)c1ccc(OCCO)cc1)c1cnc2ccccc2c1`, the composite z-score in [1] is 0.102; in test [2], 1.23; in [3] it was -0.121; in test [4] it was 0.322; in test [5], 1.12; in test [6], 1.33. Moreover, the composite z-score was 1.23 in test [7], 0.402 in [9] and -0.124 in [10]. For the same molecule, in [8], the z-score was -0.791 (inactive).

Consider `C=C(CCCC)C(=O)CC[C@H](OC(=O)c1ccccc1-c1ccccc1C(=O)O)c1ccc(OCCO)cc1`, for which the composite z-score is -0.441 in test [1]; 1.06 in [2]; -0.0876 in [3]; 0.315 in test [4]; -0.181 in [5]; 1.13 in test [6]. In addition, the composite z-score in [7] was 1.19; in test [9], 0.393; in test [10], -0.236. For the same molecule, the z-score in test [8] was -0.62 (inactive).

Turning to `COc1cc(CO)cc(I)c1O[C@H]1C=C(C(=O)NCCO)C[C@@H](NC2CCCCCC2)[C@@H]1O`, the composite z-score is -0.606 in [1]; 0.174 in test [2]; -0.0114 in [3]; 0.998 in test [4]; 0.618 in [5]; -0.0274 in test [6]. Moreover, the composite z-score in test [7] was 0.716; in test [9], -0.0564; in test [10] it was -0.0994. Further, the z-score in test [8] was 0.999 (inactive).

Turning to `CC(C)NC(=O)[C@@H]1c2ccccc2C(=O)N(Cc2ccc(OC(F)(F)F)cc2)[C@H]1c1ccc(CO)cc1`, the composite z-score in [1] was 0.33; in test [2], -0.0722; in test [3], 0.242; in test [4] it was 0.625; in [5], 1.05; in test [6], 0.765. Besides, the values for the composite z-score in [7], in test [9] and in test [10] were 1, 1.35 and 2.21, respectively. Besides, in test [8], the z-score was -1.05 (inactive).

Consider `CCOC(=O)c1cn(C[C@H](Cc2ccccc2)NC(=O)N[C@H](CO)CCc2oc(C(C)=O)c(C(=O)OC)c2C(=O)OC)nn1`, for which the composite z-score in [1] is -0.562; in test [2], -0.0438; in test [3], -0.101; in [4], 1.09; in test [5], 1.47; in test [6] it was 0.553. The results for the composite z-score in test [7], in test [9] and in [10] were 1.39, 0.863 and -0.0383, respectively. For the same molecule, in test [8], the z-score was 0.872 (inactive).

With `COCCOC(=O)N1C(=O)[C@@]2(c3cc(C#Cc4ccc(OC)cc4)ccc31)[C@H](c1ccc(OCCO)cc1)N1[C@H](c3ccccc3)[C@H](c3ccccc3)OC(=O)[C@H]1[C@@H]2C(=O)NC[C@H](O)c1ccccc1`, the composite z-score stood at 1.48 in [1]; 0.628 in test [2]; 0.005 in test [3]; 0.703 in [4]; 1.15 in test [5]; 0.455 in test [6]. Further, the composite z-score in test [7] is 1.2; in test [9] it was 0.919; in [10] it was 0.28. Further, in test [8], the z-score was 0.848 (inactive).

For the molecule `C=C(CCCC)/C(=C/C[C@H](OC(=O)c1ccncc1)c1cccc(OCCO)c1)c1cnc2ccccc2c1`, the composite z-score in test [1] is -0.279; in [2], 0.824; in [3] it was 0.0437; in test [4], 0.595; in test [5] it was 0.974; in test [6] it was 1.56. Besides, the composite z-score in test [7] is 1.04; in [9] it was 0.346; in test [10], -0.0491. Also, in test [8], the z-score is 0.996 (inactive).

As to `CC(C)c1nc2cc(Br)ccc2c(=O)o1`, the composite z-score in test [1] is -0.404; in test [2] it was 0.109; in test [3], 0.0013; in test [4], 0.58; in test [5], 1.39; in test [6], 1.21. Also, the composite z-score in test [7] was 0.565; in [9], 0.689; in [10] it was -0.146. Also, the z-score in test [8] is 0.604 (inactive).

In the case of `C=C(CCCC)C(=O)CC[C@@H](OC(=O)c1ccccc1-c1ccccc1C(=O)O)c1ccccc1OCCO`, the composite z-score in test [1] is -0.173; in test [2] it was 0.222; in test [3], -0.0566; in test [4] it was 0.803; in [5] it was -0.0697; in test [6] it was -0.0918. The composite z-score in test [7] is 0.0551; in test [9], -0.501; in test [10] it was 0.0373. In test [8], the z-score was -0.39 (inactive).
